Holding throughout (experiment): DAPPL (digital affinity profiling via proximity ligation, sequencing); 10 mM Tris-HCl pH 7.5, 50 mM NaCl, 1 mM DTT, 4% glycerol, room temperature, 30 min; GST-TFs on glutathione beads, 16-mer random dsDNA library, 0.1% formaldehyde crosslink after washing; high values mean tight binding
Test [1] has as its target T1, FEV (Homo sapiens, UniProt Q99581 1-238).
T1 sequence: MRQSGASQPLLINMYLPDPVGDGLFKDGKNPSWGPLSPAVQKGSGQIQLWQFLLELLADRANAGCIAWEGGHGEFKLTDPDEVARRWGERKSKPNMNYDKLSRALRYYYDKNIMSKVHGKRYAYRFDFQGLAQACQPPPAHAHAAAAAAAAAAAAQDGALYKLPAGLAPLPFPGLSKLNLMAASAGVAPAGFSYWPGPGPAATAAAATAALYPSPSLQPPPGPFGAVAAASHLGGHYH
As to conditions: protein: recombinant; tags: N-terminal GST; dsDNA, one strand shown. The method in brief:
(§1)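 Human transcription factors fused to GST were expressed in yeast, captured on glutathione beads, given DNA barcodes and pooled with a GST-only negative control. Pools were incubated with 200 nmole of a 16-mer random double-stranded DNA library in Tris/NaCl/DTT/glycerol buffer at room temperature for 30 min. They were then washed, crosslinked with 0.1% formaldehyde, proximity-ligated (BsaI/T4 ligase, 1 h, 37 °C), PCR-amplified and sequenced on an Illumina NextSeq500. Binding signal is each 6-mer's read frequency for a factor divided by its frequency for the GST control.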

Test [2] has as its target ETV5 (Homo sapiens, UniProt P41161 1-510). Particulars: protein: recombinant; tags: N-terminal GST; dsDNA, one strand shown. In a few lines:
as §1

The target in test [3] is HSF1 (Homo sapiens, UniProt Q00613 1-529). Particulars: protein: recombinant; tags: N-terminal GST; chain copies: 3; dsDNA, one strand shown. The method in brief:
as §1

Test [4] concerns the target T2, SPIC (Homo sapiens, UniProt Q8N5J4 1-248).
T2 sequence: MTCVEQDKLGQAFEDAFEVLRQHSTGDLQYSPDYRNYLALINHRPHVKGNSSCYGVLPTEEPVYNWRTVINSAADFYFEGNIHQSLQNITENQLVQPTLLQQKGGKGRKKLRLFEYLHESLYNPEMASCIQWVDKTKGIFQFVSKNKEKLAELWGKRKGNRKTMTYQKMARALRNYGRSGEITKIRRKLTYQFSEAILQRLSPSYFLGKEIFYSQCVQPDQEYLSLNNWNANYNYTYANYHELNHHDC
As to conditions: protein: recombinant; tags: N-terminal GST; dsDNA, one strand shown. In a few lines:
as §1

The target of test [5] is ELF4 (Homo sapiens, UniProt Q99607 1-663). Particulars: protein: recombinant; tags: N-terminal GST; dsDNA, one strand shown. The method in brief:
as §1

Test [6] addresses T3, ELK4 (Homo sapiens, UniProt P28324-2 1-405).
T3 sequence: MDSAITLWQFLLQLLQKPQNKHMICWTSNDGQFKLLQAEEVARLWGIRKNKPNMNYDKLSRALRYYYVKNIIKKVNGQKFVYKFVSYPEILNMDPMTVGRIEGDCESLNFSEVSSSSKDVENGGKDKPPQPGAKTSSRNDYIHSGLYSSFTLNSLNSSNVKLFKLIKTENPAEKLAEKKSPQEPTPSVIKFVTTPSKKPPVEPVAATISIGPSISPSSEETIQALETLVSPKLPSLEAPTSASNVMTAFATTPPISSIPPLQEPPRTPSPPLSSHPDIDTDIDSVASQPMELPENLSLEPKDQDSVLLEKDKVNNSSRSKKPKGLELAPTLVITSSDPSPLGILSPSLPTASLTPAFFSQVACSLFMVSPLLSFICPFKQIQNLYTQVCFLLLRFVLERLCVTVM
As to conditions: protein: recombinant; tags: N-terminal GST; dsDNA, one strand shown. In a few lines: as §1

Test [7] concerns the target T4, ETV2 (Homo sapiens, UniProt O00321 1-342).
T4 sequence: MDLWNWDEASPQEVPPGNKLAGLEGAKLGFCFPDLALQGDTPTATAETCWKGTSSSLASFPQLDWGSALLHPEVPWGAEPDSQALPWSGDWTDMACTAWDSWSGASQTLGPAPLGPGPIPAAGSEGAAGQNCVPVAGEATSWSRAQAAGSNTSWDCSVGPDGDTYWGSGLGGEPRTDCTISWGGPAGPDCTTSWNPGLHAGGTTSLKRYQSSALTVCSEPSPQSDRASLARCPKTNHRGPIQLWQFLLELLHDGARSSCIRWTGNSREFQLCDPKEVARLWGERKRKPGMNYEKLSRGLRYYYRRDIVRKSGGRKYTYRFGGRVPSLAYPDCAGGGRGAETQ
As to conditions: protein: recombinant; tags: N-terminal GST; dsDNA, one strand shown. The method in brief:
as §1

For test [8], the target named is T5, ELF3 (Homo sapiens, UniProt P78545 1-371).
T5 sequence: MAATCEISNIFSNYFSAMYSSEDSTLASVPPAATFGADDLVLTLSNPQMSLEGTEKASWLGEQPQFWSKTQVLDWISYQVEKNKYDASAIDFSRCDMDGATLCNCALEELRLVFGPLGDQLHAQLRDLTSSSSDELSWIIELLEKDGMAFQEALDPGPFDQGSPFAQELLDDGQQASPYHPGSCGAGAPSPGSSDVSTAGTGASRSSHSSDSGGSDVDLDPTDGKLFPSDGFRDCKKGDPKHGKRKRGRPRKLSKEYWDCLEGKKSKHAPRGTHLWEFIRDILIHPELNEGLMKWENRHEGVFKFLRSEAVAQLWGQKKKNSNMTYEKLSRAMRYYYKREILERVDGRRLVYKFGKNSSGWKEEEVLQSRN
As to conditions: protein: recombinant; tags: N-terminal GST; dsDNA, one strand shown. In a few lines: as §1

For test [9], the target named is CRX (Homo sapiens, UniProt O43186 1-299). Particulars: protein: recombinant; tags: N-terminal GST; dsDNA, one strand shown. In a few lines: as §1
Chain of CRX (O43186 whole entry): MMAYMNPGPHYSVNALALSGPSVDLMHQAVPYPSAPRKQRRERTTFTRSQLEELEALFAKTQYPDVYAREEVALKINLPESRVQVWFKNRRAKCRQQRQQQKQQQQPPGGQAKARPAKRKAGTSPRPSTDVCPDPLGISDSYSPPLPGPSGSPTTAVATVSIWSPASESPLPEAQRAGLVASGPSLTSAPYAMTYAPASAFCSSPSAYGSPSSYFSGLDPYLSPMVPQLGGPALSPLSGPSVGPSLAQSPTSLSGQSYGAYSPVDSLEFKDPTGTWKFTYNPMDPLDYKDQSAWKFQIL
Test [10] has as its target ETV1 (Homo sapiens, UniProt P50549 1-477). As to conditions: protein: recombinant; tags: N-terminal GST; dsDNA, one strand shown. In a few lines:
as §1

Test [11] concerns the target T6, ERF (Homo sapiens, UniProt P50548 1-548).
T6 sequence: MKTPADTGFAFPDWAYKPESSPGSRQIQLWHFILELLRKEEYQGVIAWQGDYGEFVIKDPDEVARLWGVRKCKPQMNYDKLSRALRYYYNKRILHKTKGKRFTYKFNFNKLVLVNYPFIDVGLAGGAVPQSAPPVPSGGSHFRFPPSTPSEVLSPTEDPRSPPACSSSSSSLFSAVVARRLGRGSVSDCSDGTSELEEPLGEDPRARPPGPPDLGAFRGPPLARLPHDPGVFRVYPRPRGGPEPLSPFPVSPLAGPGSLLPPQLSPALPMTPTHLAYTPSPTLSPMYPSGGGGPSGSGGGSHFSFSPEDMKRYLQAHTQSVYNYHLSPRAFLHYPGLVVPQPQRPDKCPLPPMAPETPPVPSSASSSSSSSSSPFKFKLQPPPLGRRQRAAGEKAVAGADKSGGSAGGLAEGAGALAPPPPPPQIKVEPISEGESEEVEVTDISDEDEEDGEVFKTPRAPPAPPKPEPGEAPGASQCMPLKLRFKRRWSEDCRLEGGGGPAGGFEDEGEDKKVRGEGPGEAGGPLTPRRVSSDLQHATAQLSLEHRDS
Particulars: protein: recombinant; tags: N-terminal GST; dsDNA, one strand shown. In a few lines: as §1

Test [12] concerns the target T7, ETV3L (Homo sapiens, UniProt Q6ZN32 1-361).
T7 sequence: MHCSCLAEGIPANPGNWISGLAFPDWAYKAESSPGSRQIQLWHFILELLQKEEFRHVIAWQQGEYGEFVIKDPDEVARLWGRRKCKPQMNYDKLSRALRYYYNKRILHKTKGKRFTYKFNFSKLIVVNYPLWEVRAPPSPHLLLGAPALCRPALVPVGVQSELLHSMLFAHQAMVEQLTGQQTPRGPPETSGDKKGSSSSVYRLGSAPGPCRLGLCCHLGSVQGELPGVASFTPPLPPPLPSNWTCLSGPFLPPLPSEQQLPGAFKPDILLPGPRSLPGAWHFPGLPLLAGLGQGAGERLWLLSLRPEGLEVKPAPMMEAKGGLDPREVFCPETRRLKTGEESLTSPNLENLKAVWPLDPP
Particulars: protein: recombinant; tags: N-terminal GST; dsDNA, one strand shown. The method in brief:
as §1

For test [13], the target named is T8, ETS2 (Homo sapiens, UniProt P15036 1-469).
T8 sequence: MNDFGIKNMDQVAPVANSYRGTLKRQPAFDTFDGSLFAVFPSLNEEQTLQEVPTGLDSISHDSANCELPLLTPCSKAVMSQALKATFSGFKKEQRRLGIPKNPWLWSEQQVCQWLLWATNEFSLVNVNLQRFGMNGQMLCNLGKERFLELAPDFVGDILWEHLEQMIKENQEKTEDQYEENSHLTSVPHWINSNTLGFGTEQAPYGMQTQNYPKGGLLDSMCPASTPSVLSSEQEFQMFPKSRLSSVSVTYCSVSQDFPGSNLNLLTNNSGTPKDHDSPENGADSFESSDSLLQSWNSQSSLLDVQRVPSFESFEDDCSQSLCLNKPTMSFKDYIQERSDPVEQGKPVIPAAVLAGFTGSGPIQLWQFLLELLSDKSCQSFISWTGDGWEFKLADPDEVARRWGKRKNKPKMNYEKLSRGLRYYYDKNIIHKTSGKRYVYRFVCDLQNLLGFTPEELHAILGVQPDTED
As to conditions: protein: recombinant; tags: N-terminal GST; dsDNA, one strand shown. The method in brief: as §1

For test [14], the target named is T9, SPDEF (Homo sapiens, UniProt O95238 1-335).
T9 sequence: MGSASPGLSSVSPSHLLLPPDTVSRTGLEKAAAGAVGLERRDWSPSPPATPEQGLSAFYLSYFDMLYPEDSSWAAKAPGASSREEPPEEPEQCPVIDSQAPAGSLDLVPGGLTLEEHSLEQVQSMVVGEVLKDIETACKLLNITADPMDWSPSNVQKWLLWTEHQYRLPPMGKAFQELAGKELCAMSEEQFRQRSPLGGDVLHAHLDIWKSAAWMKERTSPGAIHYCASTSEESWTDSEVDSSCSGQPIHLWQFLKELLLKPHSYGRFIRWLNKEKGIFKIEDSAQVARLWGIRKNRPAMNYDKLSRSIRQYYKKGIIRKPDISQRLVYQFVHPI
Particulars: protein: recombinant; tags: N-terminal GST; dsDNA, one strand shown. The method in brief: as §1

Test [15] deals with T10, ETV7 (Homo sapiens, UniProt Q9Y603 1-341).
T10 sequence: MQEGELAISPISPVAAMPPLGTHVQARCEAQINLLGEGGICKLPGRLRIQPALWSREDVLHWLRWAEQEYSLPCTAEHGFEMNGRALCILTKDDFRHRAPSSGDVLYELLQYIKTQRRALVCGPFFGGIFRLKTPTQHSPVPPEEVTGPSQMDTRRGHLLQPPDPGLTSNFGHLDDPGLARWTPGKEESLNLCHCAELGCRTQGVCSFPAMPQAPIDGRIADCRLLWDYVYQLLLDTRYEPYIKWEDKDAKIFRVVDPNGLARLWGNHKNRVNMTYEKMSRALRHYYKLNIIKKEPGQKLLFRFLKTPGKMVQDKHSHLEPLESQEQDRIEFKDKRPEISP
As to conditions: protein: recombinant; tags: N-terminal GST; dsDNA, one strand shown. In a few lines: as §1

Test [16] concerns the target T11, ELF5 (Homo sapiens, UniProt Q9UKW6-2 1-255).
T11 sequence: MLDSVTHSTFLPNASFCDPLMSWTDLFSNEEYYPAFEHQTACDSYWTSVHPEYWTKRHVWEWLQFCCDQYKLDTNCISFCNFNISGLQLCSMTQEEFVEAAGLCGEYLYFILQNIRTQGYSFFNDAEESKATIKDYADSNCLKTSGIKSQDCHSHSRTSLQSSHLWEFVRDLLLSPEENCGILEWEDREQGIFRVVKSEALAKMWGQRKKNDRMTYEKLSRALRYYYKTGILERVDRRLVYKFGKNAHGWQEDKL
As to conditions: protein: recombinant; tags: N-terminal GST; dsDNA, one strand shown. In a few lines:
as §1

The target in test [17] is T12, ETV3 (Homo sapiens, UniProt P41162-2 1-143).
T12 sequence: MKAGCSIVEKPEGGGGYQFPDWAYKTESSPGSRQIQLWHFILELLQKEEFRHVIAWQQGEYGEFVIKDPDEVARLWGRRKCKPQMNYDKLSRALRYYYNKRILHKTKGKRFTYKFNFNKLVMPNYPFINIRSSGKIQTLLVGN
As to conditions: protein: recombinant; tags: N-terminal GST; dsDNA, one strand shown. The method in brief:
as §1

Test [18] has as its target ETV6 (Homo sapiens, UniProt P41212 1-452). As to conditions: protein: recombinant; tags: N-terminal GST; dsDNA, one strand shown. The method in brief: as §1

Chain of ETV5 (P41161 whole entry): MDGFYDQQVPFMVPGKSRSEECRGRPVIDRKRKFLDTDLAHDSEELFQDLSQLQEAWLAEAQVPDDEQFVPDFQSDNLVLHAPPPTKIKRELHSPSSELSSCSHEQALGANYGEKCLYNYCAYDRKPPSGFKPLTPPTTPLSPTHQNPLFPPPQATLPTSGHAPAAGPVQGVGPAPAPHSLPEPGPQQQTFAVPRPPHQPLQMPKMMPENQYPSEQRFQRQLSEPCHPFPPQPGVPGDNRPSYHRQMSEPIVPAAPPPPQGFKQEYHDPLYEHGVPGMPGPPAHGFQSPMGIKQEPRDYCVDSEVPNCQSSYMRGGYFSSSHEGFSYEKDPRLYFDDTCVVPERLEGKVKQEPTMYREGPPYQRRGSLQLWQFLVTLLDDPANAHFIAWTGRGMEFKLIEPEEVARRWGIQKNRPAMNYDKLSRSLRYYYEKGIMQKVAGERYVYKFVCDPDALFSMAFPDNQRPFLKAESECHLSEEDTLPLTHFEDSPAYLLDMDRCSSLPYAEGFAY
Chain of ETV6 (P41212 whole entry): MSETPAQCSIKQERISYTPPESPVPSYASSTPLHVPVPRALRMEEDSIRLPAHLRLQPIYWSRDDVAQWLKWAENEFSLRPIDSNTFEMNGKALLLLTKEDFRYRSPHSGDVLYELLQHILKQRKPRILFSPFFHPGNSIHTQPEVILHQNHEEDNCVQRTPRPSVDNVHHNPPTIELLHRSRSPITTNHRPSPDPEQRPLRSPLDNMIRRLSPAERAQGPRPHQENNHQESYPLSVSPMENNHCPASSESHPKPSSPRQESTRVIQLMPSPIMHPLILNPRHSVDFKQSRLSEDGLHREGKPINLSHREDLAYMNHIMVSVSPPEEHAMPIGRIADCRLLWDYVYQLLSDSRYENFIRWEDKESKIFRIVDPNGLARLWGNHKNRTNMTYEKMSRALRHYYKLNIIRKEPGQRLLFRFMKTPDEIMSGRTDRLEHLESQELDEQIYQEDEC
Chain of ELF4 (Q99607 whole entry): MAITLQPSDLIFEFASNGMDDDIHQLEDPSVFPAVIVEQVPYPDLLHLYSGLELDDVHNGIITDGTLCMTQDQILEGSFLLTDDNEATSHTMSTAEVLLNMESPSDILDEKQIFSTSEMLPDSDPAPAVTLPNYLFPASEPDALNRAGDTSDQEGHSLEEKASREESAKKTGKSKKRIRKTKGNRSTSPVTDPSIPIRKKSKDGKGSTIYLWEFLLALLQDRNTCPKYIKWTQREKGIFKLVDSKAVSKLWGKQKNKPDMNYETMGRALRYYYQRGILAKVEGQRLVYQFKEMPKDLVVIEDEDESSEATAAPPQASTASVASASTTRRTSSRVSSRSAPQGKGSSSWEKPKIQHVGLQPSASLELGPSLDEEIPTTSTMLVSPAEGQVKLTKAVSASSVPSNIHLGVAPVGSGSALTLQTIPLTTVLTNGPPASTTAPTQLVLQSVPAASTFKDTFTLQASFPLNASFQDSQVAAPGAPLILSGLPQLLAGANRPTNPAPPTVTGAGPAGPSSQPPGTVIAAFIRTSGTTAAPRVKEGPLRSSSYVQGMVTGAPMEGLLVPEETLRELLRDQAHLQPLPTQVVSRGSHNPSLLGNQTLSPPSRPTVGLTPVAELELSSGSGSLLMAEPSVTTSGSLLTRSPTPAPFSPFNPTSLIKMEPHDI
Chain of ETV1 (P50549 whole entry): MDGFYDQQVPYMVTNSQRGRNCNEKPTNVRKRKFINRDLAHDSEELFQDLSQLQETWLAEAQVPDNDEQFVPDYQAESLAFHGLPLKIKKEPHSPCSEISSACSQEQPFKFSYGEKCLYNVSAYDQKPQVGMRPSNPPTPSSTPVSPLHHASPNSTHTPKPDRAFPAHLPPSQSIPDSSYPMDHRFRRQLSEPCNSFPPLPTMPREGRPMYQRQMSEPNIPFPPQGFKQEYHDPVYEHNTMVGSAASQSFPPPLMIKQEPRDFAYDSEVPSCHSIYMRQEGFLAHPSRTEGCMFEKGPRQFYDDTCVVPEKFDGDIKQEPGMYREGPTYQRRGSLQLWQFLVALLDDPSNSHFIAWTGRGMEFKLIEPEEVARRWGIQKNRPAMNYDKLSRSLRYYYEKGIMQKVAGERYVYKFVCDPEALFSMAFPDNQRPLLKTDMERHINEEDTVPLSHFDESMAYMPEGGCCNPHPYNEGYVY
Chain of HSF1 (Q00613 whole entry): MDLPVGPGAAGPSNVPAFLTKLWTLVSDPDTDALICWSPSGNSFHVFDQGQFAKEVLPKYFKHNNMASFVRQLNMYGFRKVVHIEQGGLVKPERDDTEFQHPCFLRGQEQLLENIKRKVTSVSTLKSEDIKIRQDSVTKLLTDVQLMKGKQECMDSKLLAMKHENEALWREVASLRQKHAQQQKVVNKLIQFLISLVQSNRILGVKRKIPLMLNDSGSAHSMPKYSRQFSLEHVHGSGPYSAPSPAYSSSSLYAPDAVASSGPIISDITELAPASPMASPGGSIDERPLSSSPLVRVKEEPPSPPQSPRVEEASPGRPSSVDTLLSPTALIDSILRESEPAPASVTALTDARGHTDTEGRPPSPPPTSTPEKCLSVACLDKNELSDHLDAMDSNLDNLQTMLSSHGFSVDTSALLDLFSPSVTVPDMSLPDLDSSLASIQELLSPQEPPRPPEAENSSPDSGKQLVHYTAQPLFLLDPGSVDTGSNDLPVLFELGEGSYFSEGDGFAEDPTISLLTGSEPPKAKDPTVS

ATCTTG: the binding signal in test [1] was 1.33 fold enrichment (6-mer frequency, TF over GST control); in test [2] it was 1.2 fold enrichment (6-mer frequency, TF over GST control); in test [3] it was 1.43 fold enrichment (6-mer frequency, TF over GST control); in test [4], 1.39 fold enrichment (6-mer frequency, TF over GST control); in test [5], 1.33 fold enrichment (6-mer frequency, TF over GST control); in test [6], 1.39 fold enrichment (6-mer frequency, TF over GST control). The binding signal was 1.35 fold enrichment (6-mer frequency, TF over GST control) in [7]; 1.5 fold enrichment (6-mer frequency, TF over GST control) in test [8]; 1.54 fold enrichment (6-mer frequency, TF over GST control) in test [9]; 1.25 fold enrichment (6-mer frequency, TF over GST control) in test [10]; 1.29 fold enrichment (6-mer frequency, TF over GST control) in [11]; 1.31 fold enrichment (6-mer frequency, TF over GST control) in test [12]. Besides, the binding signal in test [13] is 1.33 fold enrichment (6-mer frequency, TF over GST control); in test [14], 1.27 fold enrichment (6-mer frequency, TF over GST control); in [15], 1.24 fold enrichment (6-mer frequency, TF over GST control); in test [16], 1.23 fold enrichment (6-mer frequency, TF over GST control); in test [17] it was 1.37 fold enrichment (6-mer frequency, TF over GST control); in test [18], 1.18 fold enrichment (6-mer frequency, TF over GST control).

These data come from publication PMC7862700, “An all-to-all approach to the identification of sequence-specific readers for epigenetic DNA modifications on cytosine”.
